# Data published in publication PMC7862700, “An all-to-all approach to the identification of sequence-specific readers for epigenetic DNA modifications on cytosine”.
# How the values were obtained:
# Assay in all cases: DAPPL (digital affinity profiling via proximity ligation, sequencing); 10 mM Tris-HCl pH 7.5, 50 mM NaCl, 1 mM DTT, 4% glycerol, room temperature, 30 min; GST-TFs on glutathione beads, 16-mer random dsDNA library, 0.1% formaldehyde crosslink after washing; high values mean tight binding
# Conditions in all cases: protein: recombinant; tags: N-terminal GST; dsDNA, one strand shown
# FLI1 = biological target: T1, FLI1 (Homo sapiens, UniProt Q01543 1-452)
# T1 sequence: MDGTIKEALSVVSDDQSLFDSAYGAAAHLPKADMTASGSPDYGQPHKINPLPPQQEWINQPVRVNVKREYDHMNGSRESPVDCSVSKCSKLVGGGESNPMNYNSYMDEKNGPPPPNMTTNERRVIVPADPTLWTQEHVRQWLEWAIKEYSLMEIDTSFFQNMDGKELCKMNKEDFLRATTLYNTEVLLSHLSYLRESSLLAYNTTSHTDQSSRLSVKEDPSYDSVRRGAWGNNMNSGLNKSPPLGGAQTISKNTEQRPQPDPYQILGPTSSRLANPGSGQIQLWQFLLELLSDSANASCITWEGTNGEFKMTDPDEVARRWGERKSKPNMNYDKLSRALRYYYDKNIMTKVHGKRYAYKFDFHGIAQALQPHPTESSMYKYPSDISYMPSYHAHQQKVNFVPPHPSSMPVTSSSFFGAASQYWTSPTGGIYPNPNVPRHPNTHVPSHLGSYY
# Method in brief: (§1)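 The binding signal reported is, for every hexamer, its read frequency for a factor over its read frequency for the tag-only sample. Reads came from pools of yeast-expressed, GST-fused human transcription factors on glutathione beads, barcoded with DNA and mixed with that sample, which were incubated with 200 nmole of a random double-stranded 16-mer DNA library in Tris/NaCl/DTT/glycerol buffer at room temperature for 30 min. After washing, the pools were crosslinked with 0.1% formaldehyde, proximity-ligated with BsaI/T4 ligase for 1 h at 37 °C, PCR-amplified and sequenced on an Illumina NextSeq500.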
# ELK1 = biological target: T2, ELK1 (Homo sapiens, UniProt P19419 1-428)
# T2 sequence: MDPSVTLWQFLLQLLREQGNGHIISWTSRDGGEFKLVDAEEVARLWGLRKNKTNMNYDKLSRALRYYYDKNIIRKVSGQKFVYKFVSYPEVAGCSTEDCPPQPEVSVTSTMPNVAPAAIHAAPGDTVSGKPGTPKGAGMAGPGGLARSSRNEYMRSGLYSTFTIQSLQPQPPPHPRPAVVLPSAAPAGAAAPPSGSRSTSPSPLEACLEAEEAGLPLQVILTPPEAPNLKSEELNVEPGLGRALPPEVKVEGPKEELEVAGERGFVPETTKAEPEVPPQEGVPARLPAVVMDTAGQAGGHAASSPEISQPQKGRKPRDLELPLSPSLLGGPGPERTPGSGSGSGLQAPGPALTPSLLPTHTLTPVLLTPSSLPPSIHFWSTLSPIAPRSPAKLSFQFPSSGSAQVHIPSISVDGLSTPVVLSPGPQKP
# Method in brief: as §1
# GABPA = biological target: T3, GABPA (Homo sapiens, UniProt Q06546 1-454)
# T3 sequence: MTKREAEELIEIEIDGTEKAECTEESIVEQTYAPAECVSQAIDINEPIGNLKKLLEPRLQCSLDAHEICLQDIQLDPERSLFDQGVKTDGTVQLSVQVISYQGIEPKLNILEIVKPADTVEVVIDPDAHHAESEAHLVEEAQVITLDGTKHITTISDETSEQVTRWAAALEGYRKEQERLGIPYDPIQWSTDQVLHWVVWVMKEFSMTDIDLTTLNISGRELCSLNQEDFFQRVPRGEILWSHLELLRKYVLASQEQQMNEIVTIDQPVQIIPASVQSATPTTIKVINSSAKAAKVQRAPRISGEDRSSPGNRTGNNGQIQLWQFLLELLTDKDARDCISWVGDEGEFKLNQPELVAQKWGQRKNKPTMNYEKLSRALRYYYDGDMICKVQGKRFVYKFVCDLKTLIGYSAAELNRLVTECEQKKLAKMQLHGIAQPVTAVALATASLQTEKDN
# Method in brief: as §1
# ERG = biological target: T4, ERG (Homo sapiens, UniProt P11308 1-479)
# T4 sequence: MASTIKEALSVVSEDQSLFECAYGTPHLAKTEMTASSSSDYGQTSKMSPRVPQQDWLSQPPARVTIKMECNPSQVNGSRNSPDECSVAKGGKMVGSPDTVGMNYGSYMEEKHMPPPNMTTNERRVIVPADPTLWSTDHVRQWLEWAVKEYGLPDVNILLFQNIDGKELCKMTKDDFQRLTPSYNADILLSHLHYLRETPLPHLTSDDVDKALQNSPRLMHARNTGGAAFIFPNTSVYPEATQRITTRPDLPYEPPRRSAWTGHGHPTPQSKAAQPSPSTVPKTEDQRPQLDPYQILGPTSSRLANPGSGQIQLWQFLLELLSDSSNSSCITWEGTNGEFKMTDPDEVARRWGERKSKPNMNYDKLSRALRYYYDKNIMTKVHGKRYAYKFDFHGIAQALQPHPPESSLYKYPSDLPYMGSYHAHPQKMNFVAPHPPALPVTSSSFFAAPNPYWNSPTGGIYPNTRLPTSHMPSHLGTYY
# Method in brief: as §1
# ELF1 = ELF1 (Homo sapiens, UniProt P32519 1-619)
# ELF1, sequence (P32519 whole entry): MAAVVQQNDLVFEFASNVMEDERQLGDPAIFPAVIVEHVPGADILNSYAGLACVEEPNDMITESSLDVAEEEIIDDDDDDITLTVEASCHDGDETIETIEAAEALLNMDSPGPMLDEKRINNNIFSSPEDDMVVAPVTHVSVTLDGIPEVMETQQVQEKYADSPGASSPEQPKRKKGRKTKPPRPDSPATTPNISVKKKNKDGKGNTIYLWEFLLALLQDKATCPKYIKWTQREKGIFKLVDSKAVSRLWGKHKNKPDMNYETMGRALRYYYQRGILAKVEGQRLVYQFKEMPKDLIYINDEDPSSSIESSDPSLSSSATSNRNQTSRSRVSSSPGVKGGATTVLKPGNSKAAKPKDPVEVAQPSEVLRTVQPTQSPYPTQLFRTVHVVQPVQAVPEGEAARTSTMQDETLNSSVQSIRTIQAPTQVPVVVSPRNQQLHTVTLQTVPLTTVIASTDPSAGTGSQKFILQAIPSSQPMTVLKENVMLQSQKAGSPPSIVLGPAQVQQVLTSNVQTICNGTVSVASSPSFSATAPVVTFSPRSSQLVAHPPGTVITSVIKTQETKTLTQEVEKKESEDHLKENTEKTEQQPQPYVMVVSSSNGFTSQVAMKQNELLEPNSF
# Method in brief: as §1
# EHF = biological target: T5, EHF (Homo sapiens, UniProt Q9NZC4 1-300)
# T5 sequence: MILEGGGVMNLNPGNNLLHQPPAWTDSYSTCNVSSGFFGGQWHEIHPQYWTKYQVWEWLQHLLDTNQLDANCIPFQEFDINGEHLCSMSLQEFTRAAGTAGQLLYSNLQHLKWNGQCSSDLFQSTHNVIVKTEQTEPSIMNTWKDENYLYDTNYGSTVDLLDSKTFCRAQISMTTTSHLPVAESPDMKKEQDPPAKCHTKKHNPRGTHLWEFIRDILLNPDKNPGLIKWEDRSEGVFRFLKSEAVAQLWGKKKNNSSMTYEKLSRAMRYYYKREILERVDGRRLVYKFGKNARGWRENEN
# Method in brief: as §1
# SPIB = SPIB (Homo sapiens, UniProt Q01892 1-262)
# SPIB, sequence (Q01892 whole entry): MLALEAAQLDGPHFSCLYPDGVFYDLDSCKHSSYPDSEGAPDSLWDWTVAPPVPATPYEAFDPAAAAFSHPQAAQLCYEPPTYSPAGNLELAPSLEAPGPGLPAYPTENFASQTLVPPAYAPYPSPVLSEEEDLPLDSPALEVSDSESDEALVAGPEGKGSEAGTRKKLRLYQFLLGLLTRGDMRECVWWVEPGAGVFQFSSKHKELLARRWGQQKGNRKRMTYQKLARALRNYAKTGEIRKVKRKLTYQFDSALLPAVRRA
# Method in brief: as §1
# ELK3 = biological target: T6, ELK3 (Homo sapiens, UniProt P41970 1-407)
# T6 sequence: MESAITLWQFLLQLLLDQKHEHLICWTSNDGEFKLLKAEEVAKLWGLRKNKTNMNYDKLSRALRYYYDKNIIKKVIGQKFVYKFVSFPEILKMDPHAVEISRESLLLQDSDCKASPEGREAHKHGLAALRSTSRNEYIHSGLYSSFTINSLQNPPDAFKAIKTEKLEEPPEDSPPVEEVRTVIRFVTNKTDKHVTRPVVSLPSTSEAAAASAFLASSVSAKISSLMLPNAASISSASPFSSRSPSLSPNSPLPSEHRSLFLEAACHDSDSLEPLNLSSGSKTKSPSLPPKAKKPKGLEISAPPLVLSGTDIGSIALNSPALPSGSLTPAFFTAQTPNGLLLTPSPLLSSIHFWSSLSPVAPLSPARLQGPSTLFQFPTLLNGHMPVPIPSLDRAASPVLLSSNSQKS
# Method in brief: as §1
# FEV = biological target: T7, FEV (Homo sapiens, UniProt Q99581 1-238)
# T7 sequence: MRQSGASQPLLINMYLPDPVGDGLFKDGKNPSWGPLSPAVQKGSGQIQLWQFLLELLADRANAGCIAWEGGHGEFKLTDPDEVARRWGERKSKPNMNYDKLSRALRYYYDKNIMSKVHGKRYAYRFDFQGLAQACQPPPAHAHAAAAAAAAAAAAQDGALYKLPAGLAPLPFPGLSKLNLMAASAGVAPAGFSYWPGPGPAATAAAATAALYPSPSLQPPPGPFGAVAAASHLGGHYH
# Method in brief: as §1
# ETV5 = ETV5 (Homo sapiens, UniProt P41161 1-510)
# ETV5, sequence (P41161 whole entry): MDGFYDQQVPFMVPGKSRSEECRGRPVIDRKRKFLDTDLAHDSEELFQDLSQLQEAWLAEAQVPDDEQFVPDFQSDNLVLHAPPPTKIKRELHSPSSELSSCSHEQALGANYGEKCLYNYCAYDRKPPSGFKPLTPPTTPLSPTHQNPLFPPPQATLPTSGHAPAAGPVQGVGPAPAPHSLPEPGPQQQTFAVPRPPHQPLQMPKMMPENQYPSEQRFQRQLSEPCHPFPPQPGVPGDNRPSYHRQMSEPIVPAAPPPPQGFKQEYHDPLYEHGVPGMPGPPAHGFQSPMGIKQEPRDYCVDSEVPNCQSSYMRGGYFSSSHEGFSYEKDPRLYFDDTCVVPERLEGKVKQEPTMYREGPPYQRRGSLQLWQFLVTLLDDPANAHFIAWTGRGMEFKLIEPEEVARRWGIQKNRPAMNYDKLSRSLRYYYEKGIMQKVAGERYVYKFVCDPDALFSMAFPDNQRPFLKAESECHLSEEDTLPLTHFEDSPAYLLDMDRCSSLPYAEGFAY
# Method in brief: as §1
# SPIC = biological target: T8, SPIC (Homo sapiens, UniProt Q8N5J4 1-248)
# T8 sequence: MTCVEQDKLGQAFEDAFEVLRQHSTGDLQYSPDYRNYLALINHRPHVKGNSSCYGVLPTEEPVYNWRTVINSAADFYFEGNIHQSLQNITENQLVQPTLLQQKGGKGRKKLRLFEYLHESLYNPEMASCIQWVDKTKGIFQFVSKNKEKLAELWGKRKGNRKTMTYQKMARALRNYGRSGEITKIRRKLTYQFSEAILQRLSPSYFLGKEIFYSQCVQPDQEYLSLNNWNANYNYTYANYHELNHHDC
# Method in brief: as §1
# ELF4 = ELF4 (Homo sapiens, UniProt Q99607 1-663)
# ELF4, sequence (Q99607 whole entry): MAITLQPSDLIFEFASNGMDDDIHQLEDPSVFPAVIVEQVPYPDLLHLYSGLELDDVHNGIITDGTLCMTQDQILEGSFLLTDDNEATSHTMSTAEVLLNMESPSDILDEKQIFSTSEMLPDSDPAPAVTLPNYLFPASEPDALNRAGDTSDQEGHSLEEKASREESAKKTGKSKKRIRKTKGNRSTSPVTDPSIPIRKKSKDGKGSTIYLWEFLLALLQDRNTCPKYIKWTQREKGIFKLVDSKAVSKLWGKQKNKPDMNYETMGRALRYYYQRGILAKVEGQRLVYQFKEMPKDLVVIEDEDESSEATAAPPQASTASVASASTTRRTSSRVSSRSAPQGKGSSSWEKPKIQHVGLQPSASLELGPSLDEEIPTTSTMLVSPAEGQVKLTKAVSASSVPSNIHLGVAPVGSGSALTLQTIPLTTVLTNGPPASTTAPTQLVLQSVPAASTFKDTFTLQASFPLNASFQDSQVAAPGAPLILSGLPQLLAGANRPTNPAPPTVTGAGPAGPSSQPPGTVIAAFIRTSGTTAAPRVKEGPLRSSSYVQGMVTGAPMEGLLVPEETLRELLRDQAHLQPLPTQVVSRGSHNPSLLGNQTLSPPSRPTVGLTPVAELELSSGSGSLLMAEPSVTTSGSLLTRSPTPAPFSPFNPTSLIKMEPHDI
# Method in brief: as §1
# ETV1 = ETV1 (Homo sapiens, UniProt P50549 1-477)
# ETV1, sequence (P50549 whole entry): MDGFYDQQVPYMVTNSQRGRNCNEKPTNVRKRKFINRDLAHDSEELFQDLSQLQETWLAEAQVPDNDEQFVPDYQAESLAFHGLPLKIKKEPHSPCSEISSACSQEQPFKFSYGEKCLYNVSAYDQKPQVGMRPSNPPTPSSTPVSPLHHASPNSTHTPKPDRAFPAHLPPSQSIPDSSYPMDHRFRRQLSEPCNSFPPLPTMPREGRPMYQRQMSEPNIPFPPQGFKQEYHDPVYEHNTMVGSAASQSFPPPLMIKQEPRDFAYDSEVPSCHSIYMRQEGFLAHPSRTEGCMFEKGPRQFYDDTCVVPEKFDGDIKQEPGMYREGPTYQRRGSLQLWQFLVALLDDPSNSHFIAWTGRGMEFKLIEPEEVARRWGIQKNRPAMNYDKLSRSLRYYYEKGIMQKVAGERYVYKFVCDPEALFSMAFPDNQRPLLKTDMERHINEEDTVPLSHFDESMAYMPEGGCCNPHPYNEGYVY
# Method in brief: as §1
# ERF = biological target: T9, ERF (Homo sapiens, UniProt P50548 1-548)
# T9 sequence: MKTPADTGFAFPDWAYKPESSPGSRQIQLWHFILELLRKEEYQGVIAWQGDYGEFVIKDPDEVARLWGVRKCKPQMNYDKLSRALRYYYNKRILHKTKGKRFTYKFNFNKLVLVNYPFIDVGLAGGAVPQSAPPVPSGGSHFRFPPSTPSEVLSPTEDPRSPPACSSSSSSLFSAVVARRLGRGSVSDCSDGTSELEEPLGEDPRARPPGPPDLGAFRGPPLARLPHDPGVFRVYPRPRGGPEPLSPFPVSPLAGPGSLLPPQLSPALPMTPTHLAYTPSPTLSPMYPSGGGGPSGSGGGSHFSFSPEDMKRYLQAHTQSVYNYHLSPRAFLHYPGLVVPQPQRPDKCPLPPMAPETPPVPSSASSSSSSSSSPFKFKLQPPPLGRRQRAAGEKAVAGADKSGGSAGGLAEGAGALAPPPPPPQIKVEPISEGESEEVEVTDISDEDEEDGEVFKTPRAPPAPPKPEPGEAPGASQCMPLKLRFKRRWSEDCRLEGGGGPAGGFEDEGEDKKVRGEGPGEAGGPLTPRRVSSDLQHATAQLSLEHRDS
# Method in brief: as §1
# ETV3L = biological target: T10, ETV3L (Homo sapiens, UniProt Q6ZN32 1-361)
# T10 sequence: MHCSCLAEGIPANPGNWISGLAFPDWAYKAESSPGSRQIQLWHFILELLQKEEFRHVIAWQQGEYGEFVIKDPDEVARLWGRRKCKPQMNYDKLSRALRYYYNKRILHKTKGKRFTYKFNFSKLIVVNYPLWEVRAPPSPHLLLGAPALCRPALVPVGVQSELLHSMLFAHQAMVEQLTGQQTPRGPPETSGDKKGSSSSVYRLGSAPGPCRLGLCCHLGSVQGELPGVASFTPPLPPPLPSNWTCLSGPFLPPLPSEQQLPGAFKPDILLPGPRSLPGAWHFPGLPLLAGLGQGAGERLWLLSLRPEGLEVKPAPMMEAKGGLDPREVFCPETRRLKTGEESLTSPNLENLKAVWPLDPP
# Method in brief: as §1
# ETS2 = biological target: T11, ETS2 (Homo sapiens, UniProt P15036 1-469)
# T11 sequence: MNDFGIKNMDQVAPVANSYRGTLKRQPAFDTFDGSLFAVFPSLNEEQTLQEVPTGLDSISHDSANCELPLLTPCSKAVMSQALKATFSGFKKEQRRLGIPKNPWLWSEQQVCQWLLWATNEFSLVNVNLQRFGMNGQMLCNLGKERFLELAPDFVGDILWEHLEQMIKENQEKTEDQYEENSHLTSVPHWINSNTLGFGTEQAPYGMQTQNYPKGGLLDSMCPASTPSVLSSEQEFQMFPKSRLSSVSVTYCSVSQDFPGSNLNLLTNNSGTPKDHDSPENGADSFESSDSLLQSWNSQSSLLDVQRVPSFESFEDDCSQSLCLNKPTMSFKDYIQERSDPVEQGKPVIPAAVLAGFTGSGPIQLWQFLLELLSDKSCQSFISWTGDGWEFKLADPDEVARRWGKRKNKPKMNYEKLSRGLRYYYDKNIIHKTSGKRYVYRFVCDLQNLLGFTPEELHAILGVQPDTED
# Method in brief: as §1
# SPDEF = biological target: T12, SPDEF (Homo sapiens, UniProt O95238 1-335)
# T12 sequence: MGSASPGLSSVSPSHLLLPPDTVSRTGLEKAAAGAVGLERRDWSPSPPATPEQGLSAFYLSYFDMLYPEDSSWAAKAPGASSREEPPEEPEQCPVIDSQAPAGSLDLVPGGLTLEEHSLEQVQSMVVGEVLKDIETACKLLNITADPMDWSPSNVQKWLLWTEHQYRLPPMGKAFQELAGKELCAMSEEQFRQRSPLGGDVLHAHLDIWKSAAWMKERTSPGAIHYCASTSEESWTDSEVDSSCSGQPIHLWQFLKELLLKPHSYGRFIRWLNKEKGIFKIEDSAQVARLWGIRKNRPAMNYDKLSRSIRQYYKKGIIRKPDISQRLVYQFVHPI
# Method in brief: as §1
# ETV3 = biological target: T13, ETV3 (Homo sapiens, UniProt P41162-2 1-143)
# T13 sequence: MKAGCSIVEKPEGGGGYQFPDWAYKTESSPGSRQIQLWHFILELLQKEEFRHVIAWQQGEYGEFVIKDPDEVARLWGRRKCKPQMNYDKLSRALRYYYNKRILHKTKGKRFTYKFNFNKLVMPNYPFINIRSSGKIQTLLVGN
# Method in brief: as §1
# ETV6 = ETV6 (Homo sapiens, UniProt P41212 1-452)
# ETV6, sequence (P41212 whole entry): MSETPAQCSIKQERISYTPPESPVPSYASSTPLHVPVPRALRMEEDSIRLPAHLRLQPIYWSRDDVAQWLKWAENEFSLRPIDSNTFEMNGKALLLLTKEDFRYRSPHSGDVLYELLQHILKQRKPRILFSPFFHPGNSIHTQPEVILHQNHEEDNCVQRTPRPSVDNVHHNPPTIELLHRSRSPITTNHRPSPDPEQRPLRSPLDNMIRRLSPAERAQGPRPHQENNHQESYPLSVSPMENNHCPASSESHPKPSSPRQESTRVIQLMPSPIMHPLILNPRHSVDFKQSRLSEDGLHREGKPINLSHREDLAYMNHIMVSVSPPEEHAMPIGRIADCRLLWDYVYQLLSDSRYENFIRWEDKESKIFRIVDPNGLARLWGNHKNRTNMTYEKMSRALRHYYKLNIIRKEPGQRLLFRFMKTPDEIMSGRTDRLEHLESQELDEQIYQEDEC
# Method in brief: as §1
sequence,measurement,setting,value
CGCCCG,binding signal,FLI1,"1.28 fold enrichment (6-mer frequency, TF over GST control)"
same,binding signal,ELK1,"1.2 fold enrichment (6-mer frequency, TF over GST control)"
same,binding signal,GABPA,"1.07 fold enrichment (6-mer frequency, TF over GST control)"
same,binding signal,ERG,"1.14 fold enrichment (6-mer frequency, TF over GST control)"
same,binding signal,ELF1,"1.18 fold enrichment (6-mer frequency, TF over GST control)"
same,binding signal,EHF,"1.11 fold enrichment (6-mer frequency, TF over GST control)"
same,binding signal,SPIB,"1.2 fold enrichment (6-mer frequency, TF over GST control)"
same,binding signal,ELK3,"1.15 fold enrichment (6-mer frequency, TF over GST control)"
same,binding signal,FEV,"1.14 fold enrichment (6-mer frequency, TF over GST control)"
same,binding signal,ETV5,"1.06 fold enrichment (6-mer frequency, TF over GST control)"
same,binding signal,SPIC,"1.17 fold enrichment (6-mer frequency, TF over GST control)"
same,binding signal,ELF4,"1.11 fold enrichment (6-mer frequency, TF over GST control)"
same,binding signal,ETV1,"1.13 fold enrichment (6-mer frequency, TF over GST control)"
same,binding signal,ERF,"1.09 fold enrichment (6-mer frequency, TF over GST control)"
same,binding signal,ETV3L,"1.26 fold enrichment (6-mer frequency, TF over GST control)"
same,binding signal,ETS2,"1.09 fold enrichment (6-mer frequency, TF over GST control)"
same,binding signal,SPDEF,"1.1 fold enrichment (6-mer frequency, TF over GST control)"
same,binding signal,ETV3,"1.3 fold enrichment (6-mer frequency, TF over GST control)"
same,binding signal,ETV6,"1.02 fold enrichment (6-mer frequency, TF over GST control)"
